Tested on: Plasmodium falciparum NF54
Test: growth inhibition relative to untreated control; higher = more inhibition
Settings: 72 h
How it was run: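 Growth inhibition was measured by SYBR Green fluorescence, normalised to untreated wells and corrected for background from uninfected erythrocytes. The parasites were P. falciparum NF54 ring stages (1% hematocrit, 1% parasitemia) exposed to single 5 μM or 1 μM doses of test compounds for 72 h at 37 °C, in either minimal RPMI or minimal RPMI containing 2.2 μM folate, 7.3 μM pABA, 7.3 μM pHBA, 111 μM tyrosine, 90 μM phenylalanine and tryptophan.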

[1] = 1 µM, MM + chorismate end-products (CM screening medium)
[2] = 5 µM, MM + chorismate end-products (CM screening medium)

| Compound | growth inhibition [1] | growth inhibition (1 µM, minimal medium (MM)) | growth inhibition [2] | growth inhibition (5 µM, minimal medium (MM)) |
| --- | --- | --- | --- | --- |
| CC(C)(C)c1cnc(NC(=O)c2ccccc2O)s1 | 38.5% | 7.86% | 51.6% | 3.99% |
| C[C@H](C(N)=O)N1CCCC[C@H]1c1ccc(OCc2cccc(F)c2)cc1 | 18.3% | 3.3% | < 0% | < 0% |
| CC(C)=CCC/C(C)=C/CNCCNC1C2CC3CC(C2)CC1C3 (stereo not given) | 88.5% | 92.6% | > 100% | 91.3% |
| O=C(c1ccc(NCCO)cc1)C1C[C@H]1c1ccc(Cl)cc1 (stereo not given in full) | 71% | 98.1% | 91.8% | 89% |
| CCOC(=O)c1c(NC(=O)c2c(F)c(F)c(F)c(F)c2F)sc(C(N)=O)c1C | 28.3% | < 0% | 14.8% | 13.1% |
| COc1cccc(CC(=O)N2CCC(n3c(C)nc4ccc(F)cc43)CC2)c1 | > 100% | > 100% | > 100% | 95.6% |
| Cc1cc(C(=O)Nc2ccc(-c3ccccc3)cc2)no1 | 96.4% | 91.1% | 84.6% | 94% |
| Cn1ncc2c(N3CCOCC3)nc(NCCc3c[nH]c4ccccc34)nc21 | 18.9% | 31.1% | 10.8% | < 0% |
| Cc1cc(Cl)ccc1NC(=O)CCc1ccc(S(=O)(=O)NCC(C)C)cc1 | 23% | < 0% | 6.82% | < 0% |
| CO[C@@H](C(=O)N1Cc2[nH]nc(NC(=O)c3ccc(N4CCN(C)CC4)cc3)c2C1)c1ccccc1 | 45.1% | 55.3% | 90% | 90.1% |
| CCC(=O)Nc1ccccc1C(=O)Nc1ccccn1 | < 0% | < 0% | < 0% | < 0% |
| N#Cc1nc(-c2ccccc2)oc1S(=O)(=O)c1ccc(Cl)cc1 | 43.4% | 49.5% | 97.9% | 55% |
| NCCC(O)C(=O)N[C@@H]1C[C@H](N)[C@@H](OC2O[C@H](CN)[C@@H](O)[C@H](O)[C@H]2O)[C@H](O)C1OC1O[C@H](CO)[C@@H](O)[C@H](N)[C@H]1O (stereo not given in full) | 46% | 17.2% | < 0% | < 0% |
| CC(=O)N1CCN(c2ccc(Oc3ccc(Cl)cc3O)cc2)CC1 | 48.6% | 13.5% | < 0% | < 0% |
| CC(C)(C)CN1C(=O)C(c2ccccc2)(c2ccccc2)N=C1N | 45.9% | 45.7% | 57.1% | 34.9% |

— the supplement of paper PMC6763611
